Assay results as given in PubChem BioAssay (NCI).
The panel holds about 79,000 compounds, 15% with a hit somewhere; the sample as a whole holds those more often. Values without a mark were called inactive. Activity calls are given as the source filed them. No stated cut-off is given here; in the data, active means growth inhibition above about 70%; inactive means the rest.

What was measured:
[1] = NCI Yeast Anticancer Drug Screen. Data for the rad50 strain (AID 155);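 further: 0% = growth of vehicle-only cultures of the same strain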; settings: S. cerevisiae rad50 strain growth inhibition; at 50.0 µM; active compounds read high
In short: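 Readout: growth inhibition relative to vehicle-treated cultures. Compound exposure was carried out in a genetically defined yeast strain deficient in DNA damage repair.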

[2] = NCI Yeast Anticancer Drug Screen. Data for the mec2-1 strain (AID 157); settings: S. cerevisiae mec2-1 strain, at 50.0 µM, active compounds read high
In short: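 Readout is yeast growth inhibition, normalised to vehicle-treated controls, in the mec2-1 strain exposed to compound.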

[3] = NCI Yeast Anticancer Drug Screen. Data for the sgs1 mgt1 strain (AID 161);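 further: 0% = growth of cultures given vehicle only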; settings: S. cerevisiae sgs1 mgt1 strain, at 50.0 µM, active compounds read high
In short: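 Compounds are added to genetically altered yeast, and growth is compared with cultures given vehicle alone to give percent inhibition.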

[4] = NCI Yeast Anticancer Drug Screen. Data for the cln2 rad14 strain (AID 165);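 further: 0% = growth equal to vehicle treated cultures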; settings: S. cerevisiae cln2 rad14 strain, at 50.0 µM, active compounds read high
In short: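 Relative to vehicle controls, growth inhibition of compound-treated cln2 rad14 yeast was recorded.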

[5] = NCI Yeast Anticancer Drug Screen. Data for the bub3 strain (AID 167); settings: S. cerevisiae bub3 mutant strain, at 50.0 µM, active compounds read high
In short: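 Readout: yeast growth inhibition, expressed relative to vehicle-only wells. The test organism is a mutant strain from a panel with lesions in DNA repair or checkpoint genes.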

[6] = NCI Yeast Anticancer Drug Screen. Data for the mlh1 rad18 strain (AID 175); settings: S. cerevisiae mlh1 rad18 strain growth inhibition; at 50.0 µM; active compounds read high
In short: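 Test agents were incubated with a yeast strain of defined genotype (DNA damage repair defect). Inhibition of growth was derived by comparison with vehicle-exposed cultures.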

| Compound | growth inhibition [1] | growth inhibition [2] | growth inhibition [3] | growth inhibition [4] | growth inhibition [5] | growth inhibition [6] |
| --- | --- | --- | --- | --- | --- | --- |
| c1c[nH]c(C2=NCCCCC2)c1 | 1.85% | -6.95% | 2.2% | -3% | -5.2% | -29.1% |
| Nc1nc(Sc2ccc([N+](=O)[O-])c3nonc23)c2[nH]cnc2n1 | 17.1% | 7.25% | -20.4% | 17.2% | 29.1% | 34.6% |
| COC(=O)c1ccc(SCCC2(COS(C)(=O)=O)OCCO2)cc1 | 18.6% | -16.9% | 1.35% | 18.7% | 1.4% | -4.1% |
| Cn1c(N)c(NC(=O)CC#N)c(=O)n(C)c1=O | 20.9% | 2.7% | 27.3% | 21% | -9.85% | 21.1% |
| CCSCCCSCCSCC | 58.5% | 46.5% | 57.5% | 43.7% | 63.5% | 56% |
| O=c1[nH]c(-c2ccncc2)nnc1-c1ccc(Cl)cc1 | -4.4% | -8.1% | -11.5% | -26.9% | 2.15% | -14.1% |
| Nc1ncnc2c1N=C(c1ccccc1)CC(c1ccccc1)N2 (centres undefined) | -8.75% | -5.15% | -4.15% | 3.15% | -35.4% | 2.6% |
| COc1cc(C2SC(N)=Nc3c2c(C)nn3C(=O)c2ccc(Cl)cc2)ccc1O (centres undefined) | -36.7% | 15.8% | -9.55% | -30.4% | 16.8% | -10.2% |
| O=C(Nc1cccc(Cl)c1Cl)Oc1ccc(Cl)cc1C(=O)c1ccccc1 | -7.8% | -1% | -17.1% | 4.5% | -12.9% | -27.4% |
| CC(C)=C/C(C)=N/Nc1ccc([N+](=O)[O-])cc1[N+](=O)[O-] | 5.9% | 5.6% | 13.5% | 2.05% | 12.8% | -0.2% |
| CCC(C#N)N(Cc1cccc(CN(C(C)=O)C(C#N)CC)c1)C(C)=O (centres undefined) | -5.9% | -11.7% | -4.15% | -29.9% | -25.7% | -43.9% |
| CCCCCCCCCC(=O)N/N=C/c1ccco1 | 51.7% | 59.6% | 63% | 44.9% | 69.4% | 78% (active) |
| Cc1cc(Br)cc(Cl)c1O | -22.1% | -7.9% | 6.55% | -11.2% | -30.2% | -12.4% |
| O=C(COc1cc(Cl)c(Cl)cc1Cl)Nc1c(Cl)cc(Cl)cc1Cl | 2.5% | 5.8% | -2.75% | -18.6% | -2.15% | 22.7% |
| COc1ccc(/C=C(\CC(=O)c2ccc(Cl)cc2)C(=O)O)cc1 | -21.5% | -8.85% | 6.6% | -30.6% | 1% | -5.8% |
| O=C1NC(=O)C2(CC3CCCCC3CC2c2ccccc2)N1 (centres undefined) | 17.1% | 13.3% | 12.8% | 3.1% | 10.3% | 10.9% |
| CCC(C)C(C)/C(C)=N/Nc1ccc([N+](=O)[O-])cc1[N+](=O)[O-] (centres undefined) | 13.7% | -10% | 0.25% | -34.9% | 6.6% | -26.4% |
| Nc1nc(N)c(N=Nc2ccc(Cl)cc2Cl)c(=O)[nH]1 | 18.6% | -2.6% | -6.45% | 15.6% | 14.8% | 2.75% |
| CCOC(=O)C(OC(C)=O)(C(=O)OCC)C(O)c1cccnc1 (centres undefined) | 15.1% | -2.25% | 16.3% | -37.5% | 8% | -1.05% |
| Cc1ccc(S(=O)(=O)Oc2ccccc2OS(=O)(=O)c2ccc(C)cc2)cc1 | 3.4% | 2.35% | -13.9% | -4.1% | -5% | 0.75% |

| Compound | growth inhibition [1] | growth inhibition [2] | growth inhibition [3] | growth inhibition [4] | growth inhibition [5] | growth inhibition [6] |
| --- | --- | --- | --- | --- | --- | --- |
| CC1=NN(C(=O)c2ccc(Cl)cc2)C(=O)/C1=C/c1ccc(O)cc1 | -6.65% | -16.6% | -38.6% | -7.55% | -3.55% | -19.9% |
| CNc1nc2c(C)ccc3[nH]c(NC)nc3c-2n1 | -22.2% | -25.1% | -6.65% | 1.95% | -41.4% | -15.9% |
| COc1ccc(/C=C/C(=O)c2c(-c3ccccc3)nn(C)c(=O)c2N2CCCCC2)cc1 | 7.8% | -8.5% | -10.8% | 26.5% | 7.05% | 1.7% |
| O=C1C(Br)=C(Br)C(=O)C2=C1C1c3ccccc3C2c2ccccc21 | 98.5% (active) | 98.2% (active) | 97.8% (active) | 97% (active) | 98.2% (active) | 97.8% (active) |
| Cc1nc(Br)c([N+](=O)[O-])[nH]1 | 6.9% | -6.4% | -2.4% | -47.9% | -9.75% | 4.8% |
| C=CS(=O)CCCCCCC (centres undefined) | 25.1% | -1.3% | -13.9% | -68.5% | 4.45% | -34.4% |
| NC(=S)n1nc(-c2ccccc2)c(N=Nc2ccc(Br)cc2)c1-c1ccccc1 | 38.6% | 3.8% | 21.7% | 15.4% | 14.2% | 12.4% |
| CN(C)CCNC(=O)c1ccc(NC(=O)c2nc([N+](=O)[O-])cn2C)cc1 | -14.2% | 10.6% | 4.9% | -22.6% | -8.5% | -31.6% |
| CCCn1c(=O)n(C)c(=O)c2c1ncn2C | -5.15% | -2.25% | 13.2% | -28.1% | 4.1% | 13.5% |
| Oc1cc(-n2cccn2)c(O)cc1-n1cccn1 | 23.1% | -4.75% | 15.3% | 5.25% | 12.2% | -39% |
| COc1c2c(c(Cc3c4c(c(OC)c5c3OCO5)OC(C)C4)c3c1OCO3)CC(C)O2 (centres undefined) | 24.1% | 2.35% | 5.65% | 6.05% | -10.1% | -7.3% |
| Cn1nnc(CC[N+]2(C)CCOCC2)n1 | -3.35% | 3.45% | -3.35% | -24.5% | 6.05% | 3.9% |
| CNc1ccc(Cl)cc1C(N)=O | 2.8% | 6.9% | 28.7% | -3.25% | 7.05% | 19.9% |
| O=C(O)CC1CC2CC(=O)C1C2 (centres undefined) | -28.1% | -30.7% | -14.7% | -1.2% | -23.6% | 12.2% |
| CCCCCCCCCCCCCCCCc1ccc(CCCC(=O)O)cc1 | -20.8% | -16.2% | -13.3% | 5.45% | -17.3% | 12.5% |
| CC1C[C@]2(C)C(=O)N(c3ccccc3)C(=N)[C@@H]2N(C)c2ccccc21 (some centres undefined) | -14.2% | 6.7% | -3.55% | -4.15% | 25.9% | -15.8% |
| O=C(O)CCC(=O)Nc1ccc(S(=O)(=O)Nc2nccs2)cc1 | -18% | -36.2% | -16.5% | -17.9% | -18.3% | -14.6% |
| Cc1ccc(C(=O)c2ccccc2C(=O)O)cc1C | 4.35% | -4.35% | -17.9% | -18.4% | 9.2% | -18.6% |
| Cc1ccc2nc(N(C)C)nc(N)c2c1 | -7.95% | 2.05% | -5.45% | -7.85% | -8.3% | -6.2% |
